Results on 61 sequences are retold here after the supplement of paper PMC11417369.

± gives the standard deviation of the averaged measurements. Whole data set: some 25,000 sequences, median “ln(normalized median fluorescence intensity)” near 8.9, cut for the highest 2% near 10. The full list was thinned out, with the highest values kept by preference.

This test has as its system PfAP2-LT AP2 domain (GST-tagged). In words: gcPBM binding intensity (ln(normalized median fluorescence intensity)); higher = stronger DNA binding. In outline: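 The binding buffer was 1× PBS containing 1% milk, 0.2 mg/ml BSA, 0.5% salmon testes DNA and 0.03% Triton X-100. In it, GST-tagged P. falciparum DNA-binding domains expressed in E. coli were applied for 1 h to an Agilent 4 × 180k array of primer-extended double-stranded 36-bp intergenic genomic probes plus negative controls. Binding intensity, read with Alexa488 anti-GST antibody and a 488 nm scan, is the highest Masliner-normalised natural-log median intensity across replicate spots of either probe orientation.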
In the case of “TGCACAAAATTATGCACACACCTAAAATTAATTTTT [CACACA_site5596]”, the “gcPBM binding intensity (ln)” value is 9.06 ± 0.34.

For the sequence “ATATATATATATATATGTACATATTTTATAACTGTA [XGTACX_site5395]”, the “gcPBM binding intensity (ln)” value was 9.72 ± 0.35. The value for “AAACATATATTAAGCACACACAAACAAAAAAACAAA [CACACA_site2549]” was 9.59 ± 0.61; that for “AATTTATAAATAATTAATTTGATAAATTATAAAGGG [GTGCAC_negctrl_site544]” was 8.45 ± 0.45; that for “CATATATATAAATACACACACACACCCCTTATAATT [CACACA_site4064]” was 10.2 ± 0.15. As to “CACCATGATACATACACACAGACATATACGCATTCA [CACACA_site1008]”, the “gcPBM binding intensity (ln)” value was determined as 9.46 ± 0.18.

Consider “TTTATTAATAAACACACACACACACCCAAAATAAAA [CACACA_site7966]”, for which the “gcPBM binding intensity (ln)” value turned out to be 10.2 ± 0.18.

As for “CATAAATACATACATACACACATATATATATATATA [CACACA_site2106]”, the “gcPBM binding intensity (ln)” value stood at 9.88 ± 0.085. With “AAGAACAGAACGTACACACACATATATATATATATA [CACACA_site3457]”, the “gcPBM binding intensity (ln)” value worked out at 10.2 ± 0.28. Then “GCACACACAAAAAAAGCATGCATACTAGCTATTTTT [TGCATGCA_site18]”, with 9.37 ± 0.42. Turning to “AAACAAAAAATATATACACACTAAACATAAAAAAAA [CACACA_site4185]”, the “gcPBM binding intensity (ln)” value was 9.02 ± 0.46. The value for “TAACATGATATATAATGTACATATAAGATATTTATA [XGTACX_site4383]” was 8.79 ± 0.45; that for “TATATATATATAATGTGTACACAAATATATATTATA [XGTACX_site8786]” was 8.8 ± 0.37; that for “TATAGATACATATACACACACACACCCACATATATA [CACACA_site3436]” was 9.94 ± 0.11. The value for “ACAAAAGGGGAATACACACACATATATATATATATA [CACACA_site2215]” was 10.33 ± 0.071.

In the case of “ATATATATATATATATGTACATATACACATGTGTGC [XGTACX_site168]”, the “gcPBM binding intensity (ln)” value worked out at 10.14 ± 0.099.

Consider “AAAAGATAAAATTATGCACACATACGAATAATTTTA [CACACA_site8497]”, for which the “gcPBM binding intensity (ln)” value came out at 8.92 ± 0.48. Then “TAATAATAGTCTAATACATGCATCGATAACGGAACT [TGCATGCA_site98]”, with 8.82 ± 0.32; and “TTTATTTCCTTTTTGTGTACATATATATGTAATTCA [XGTACX_site1718]”, with 8.78 ± 0.53.

Take “AGGAAAAAAAAAATGTGTACTTAAAAAAAAAAAATT [XGTACX_site1471]”: the “gcPBM binding intensity (ln)” value amounted to 8.51 ± 0.65. Consider “ATGGATAATAAGTTTACACACAAAAAAAAAGAAAAA [CACACA_site861]”, for which the “gcPBM binding intensity (ln)” value amounted to 9.02 ± 0.57. On to “GCACGAAACAATGTATATATATATATATATATATAT [GTGCAC_negctrl_site412]”, for which the “gcPBM binding intensity (ln)” value came to 10.32 ± 0.078. Then “TGTACACCCAGAAATGCACACACATATATATATATA [CACACA_site8716]”, with 9.94 ± 0.29; and “AAAAAAAAAAAAAACACACACACACCCAAATATATA [CACACA_site1169]”, with 10.2 ± 0.44.

With “AAAAAAAAAATACATACACACACACCCACCCATATA [CACACA_site9187]”, the “gcPBM binding intensity (ln)” value turned out to be 10.18 ± 0.021. Consider “ATTAAACATACATATACACACACACCCACCCACCCA [CACACA_site8057]”, for which the “gcPBM binding intensity (ln)” value turned out to be 10.22 ± 0.071. The value for “GAGAAATGGAGACACACACACATATTATATATATAT [CACACA_site1532]” was 9.85 ± 0.15. In the case of “CGAAAAAATAAAAAAAAAATAAAATAAAATAAATAA [TGCATGCA_negctrl_site278]”, the “gcPBM binding intensity (ln)” value came to 8.56 ± 0.59. “ATTAATTATTTCAATGCATGTGAACACTATATATAA [TGCATGCA_site600]”: the “gcPBM binding intensity (ln)” value was 8.84 ± 0.42. Then “TAAACACCCATATAAACACACATACATACATACATA [CACACA_site5383]”, with 9.53 ± 0.4; and “CATACAGACATACATACACACATACATACAGACATA [CACACA_site6996]”, with 9.56 ± 0.35; and “CATACACAAGAAAATTCACACACACCCATATATATA [CACACA_site9288]”, with 9.87 ± 0.23. Turning to “ATAATACACAAGCACACACACACACGGATATTTATA [CACACA_site6714]”, the “gcPBM binding intensity (ln)” value worked out at 10.4 ± 0.23. The value for “ATTATCTTATGTTATTTATTTGTCCCACATTTGTTA [TGCATGCA_negctrl_site402]” was 8.91 ± 0.46; that for “ATAATTAACAAATACACACACACACCCCCACAAAAA [CACACA_site518]” was 10.5 ± 0.26; that for “AAGCTTTCATAAAGATGTACTTTTTAAAAATAATCT [XGTACX_site5725]” was 8.28 ± 0.3. The value for “TAAATATAAACACAAACACACACATATATATATATA [CACACA_site7978]” was 10.04 ± 0.035; that for “TATATACGCATTTTTATACACACTTGTTTTATAAAA [CACACA_site727]” was 8.79 ± 0.35.

For “AGTATACATATATATACACACACATATATATATATA [CACACA_site7883]”, the “gcPBM binding intensity (ln)” value was determined as 9.805 ± 0.064. The value for “TTATCTCTACAAAGTGCACACACGTAAAAACATATA [CACACA_site3957]” was 9.09 ± 0.35; that for “TATATATACATATACACACACACACCGATATATATA [CACACA_site8706]” was 9.9 ± 0.29.

With “AAATTTTCACTTCAAAAACACACGTATTTTTTTCCT [CACACA_site3813]”, the “gcPBM binding intensity (ln)” value was determined as 8.8 ± 0.47. The value for “AAAAAATATATATCACGTGGTAATATATATATATAT [XGTACX_negctrl_site252]” was 9.16 ± 0.14; that for “ACATATATATAATATATATTTTTCGTGTGGTGTCAC [CACACA_negctrl_site543]” was 8.84 ± 0.42. Then “CATACACCCATACATACACACATACAGATATATATA [CACACA_site5123]”, with 9.29 ± 0.33. Then “ATATATATTTATATATGTACATATTTTTGTGTATTT [XGTACX_site1183]”, with 9.14 ± 0.44; and “TAAATACATTTATGTACACACACATAGATGTATATT [CACACA_site5618]”, with 9.22 ± 0.36; and “AAATATAAAAATAGCACACATATATACCTATATATA [CACACA_site4204]”, with 8.99 ± 0.38. In the case of “AAAGATAATATATGCACACATATAAATATATAAATA [CACACA_site3477]”, the “gcPBM binding intensity (ln)” value amounted to 9.07 ± 0.43. Regarding “CAGACGCACGTATTTGCACACATTGCCACGTAATTA [CACACA_site3349]”, the “gcPBM binding intensity (ln)” value turned out to be 9.28 ± 0.37. Then “TATTTTTTAAAAATGGGTACACATAAATAAATAAAT [XGTACX_site7643]”, with 8.58 ± 0.45.

For the sequence “ACTTTTTTTTTGTGTGTGCACTCGATTATATACATA [GTGCAC_site9846]”, the “gcPBM binding intensity (ln)” value was 9.57 ± 0.46.

On to “AGGATACACGGACACACACACATATAGATTTATATA [CACACA_site6552]”, for which the “gcPBM binding intensity (ln)” value came to 9.78 ± 0.51. Take “TTGTTTCCGATGAAAGAAAGGAAATTATAATATATC [GTGCAC_negctrl_site516]”: the “gcPBM binding intensity (ln)” value worked out at 8.43 ± 0.44. The value for “AACAAATTAATTCTAGTGCAGGACGTATTTGTGTAC [GTGCAC_site9907]” was 8.88 ± 0.36; that for “AAAAATGAGAAACACACACACATATATATATATATA [CACACA_site2228]” was 9.94 ± 0.19; that for “TACACAAAAATAAACACACACACATATAAATAAATA [CACACA_site6599]” was 9.76 ± 0.3.

Take “TTATTATTAAGACACACACACAAAAAAAAAAAAAAA [CACACA_site6805]”: the “gcPBM binding intensity (ln)” value is 9.26 ± 0.46. The value for “AAAAAAAATAAACACACACACATACCCATAAATATA [CACACA_site5980]” was 10 ± 0.13; that for “AAAAAAACAACATGCACACGCACACCCAAAAAAAGC [CACACA_site72]” was 9.84 ± 0.32. Turning to “CAAAATAATATATATACACACACACCGATATATATA [CACACA_site8082]”, the “gcPBM binding intensity (ln)” value amounted to 9.81 ± 0.18.
